# Most compounds without a hit are left out; they make up all but 4% or so of the library.
# Mtb FBA inh: inhibitors of M. tuberculosis fructose-bisphosphate aldolase | P9WQA3 | purified M. tuberculosis FBA, fluorescence read-out | inhibition, % at 1 µM | actives 2.3% (n = 360,000);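 note: 0% = vehicle and 100% = reference inhibitor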
# Target sequence (P9WQA3 whole entry, looked up): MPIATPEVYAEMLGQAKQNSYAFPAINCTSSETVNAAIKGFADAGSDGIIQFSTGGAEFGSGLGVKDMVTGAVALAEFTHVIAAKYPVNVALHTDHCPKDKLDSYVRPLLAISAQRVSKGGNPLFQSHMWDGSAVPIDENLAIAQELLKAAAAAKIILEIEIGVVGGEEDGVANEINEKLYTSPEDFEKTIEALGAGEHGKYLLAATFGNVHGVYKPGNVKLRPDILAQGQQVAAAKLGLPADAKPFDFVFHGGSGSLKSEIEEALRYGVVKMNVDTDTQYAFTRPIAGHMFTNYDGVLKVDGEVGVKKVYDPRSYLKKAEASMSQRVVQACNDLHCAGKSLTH
# RecA intein inh: inhibitors of M. tuberculosis RecA intein splicing; cell-free RecA intein splicing, fluorescence; inhibition, % (test concentration not listed); actives 0.75% (n = 290,000); AID 2221; in the data active = inhibition above about 30%;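 note: 0% = vehicle wells and 100% = reference inhibitor control wells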
# Mtb betalactam: beta-lactam sensitization of Mtb H37Rv; M. tuberculosis H37Rv growth with meropenem, percent inhibition; inhibition, % at 25 µM; actives 0.27% (n = 330,000); AID 434955; call rule not given here;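 note: growth measured after seven days incubation then overnight dye step; 0% = bacteria only wells and 100% = bacteria with antibiotic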
# Rv3671c protease: Rv3671c (M. tuberculosis) protease inhibition. AID 2606. actives 0.048% (n = 320,000). inhibition, % at 5.96 µM; in the data active = inhibition above about 38%;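 note: extracellular domain of Rv3671c used as enzyme; 0% = enzyme with DMSO and 100% = no enzyme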
# GDH-TPI counter-1: inhibits GDH-TPI coupling enzymes, artifact for Mtb FBA screen. actives 1.2% (n = 360,000). GDH-TPI coupled enzyme counterscreen, NADH absorbance. inhibition, % at 4.8 µM; in the data active = inhibition above about 30%;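 note: 0% = DMSO wells and 100% = wells lacking the enzyme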
# Mtb UGM inh: blocks M. tuberculosis UGM enzyme. actives 0.06% (n = 320,000). purified UGM, fluorescence polarization probe displacement. inhibition, % at 10 µM; in the data active = inhibition above about 10%, passing the limit was not always enough
# Mtb FBA confirm: confirmation of M. tuberculosis fructose-bisphosphate aldolase inhibitors; inhibition, % at 1 µM; actives 78% (n = 5,600); AID 651616; shares compounds with Mtb FBA inh; purified M. tuberculosis FBA, fluorescence read-out;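 note: 0% = vehicle wells and 100% = reference inhibitor wells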
# GDH-TPI counter-2: GDH-TPI inhibition counter-screen for FBA inhibitors. shares compounds with Mtb FBA inh. actives 81% (n = 5,600). GDH-TPI coupled enzyme counterscreen, fluorescence. inhibition, % at 1 µM; in the data active = inhibition above about 10%
# Numbers without * were called inactive; i = inactive; . = no result shown; + = active, no number. Cut-off read from the data, not from the text of the source, unless noted: active = inhibition above about 27%; inactive = the rest.
SMILES,Mtb FBA inh,RecA intein inh,Mtb betalactam,Rv3671c protease,GDH-TPI counter-1,Mtb UGM inh,Mtb FBA confirm,GDH-TPI counter-2
COCCNC(=O)c1oc2ccc3c(c2c1C)C(O)CC(C)(C)O3 (configuration not stated),38*,-1,-3,.,11,-2,52*,42*
COc1ccc(-c2ccc(=O)n(Cc3ccccc3)n2)cc1,3,5,-1,0,-3,1,.,.
CCOC(=O)c1cn(Cc2cccc(Cl)c2)c2cc(C)nn2c1=O,28*,-1,20,-3,11,1,67*,53*
Cn1c(SCC(=O)NC2CCCC2)nnc1-c1ccco1,5,1,3,-7,0,0,.,.
CC(=O)N1CCN(c2cc3c(cc2F)c(=O)c(C(=O)O)cn3C2CC2)CC1,30*,1,100,0,1,-1,187*,140*
CS(=O)(=O)Nc1ccc(C2=NN(C(=O)c3ccco3)C(c3ccc(F)cc3)C2)cc1 (configuration not stated),74*,4,4,-4,30,5,62*,48*
COc1ccc2[nH]c3c(NCCN(C(C)C)C(C)C)ncnc3c2c1,54*,.,-2,4,2,-1,+,184*
O=C(NCc1ccccc1CN1CCCC1)C1CCN(C(=O)c2ccc(F)cc2)CC1,-3,.,1,5,-2,.,.,.
c1coc(-c2ccnc3ncnn23)c1,93*,-1,-1,-3,23,3,94*,74*
CCOc1ccc2[nH]c3c(NCC(C)C)ncnc3c2c1,77*,4,10,0,1,0,126*,110*
O=C(Cn1cnc2ccccc2c1=O)NCCCN1CCCC1=O,2,.,-5,-1,3,0,.,.
CC(=O)Nc1cccc(NC(=S)Nc2cccc3ccccc23)c1,3,6,9,-1,1,-2,.,.
O=C(O)CCCCCNS(=O)(=O)c1ccc2c3c(cccc13)C(=O)N2,40*,-188,-1,.,10,1,90*,67*
CCC(C(=O)N1CCN(Cc2ccc3c(c2)OCO3)CC1)n1c(=O)[nH]c2ccccc2c1=O (configuration not stated),33*,-3,-9,-11,7,-1,124*,109*
CCN(C(=S)NC(=O)c1ccco1)c1cccc2ccccc12,29*,.,52,0,5,4,92*,73*
CCCc1cc(=O)oc2cc(C)cc(OC(C)C(=O)NCC3CCC(C(=O)O)CC3)c12 (configuration not stated),69*,.,-6,-6,-5,-1,70*,46*
NC(Cc1ccc(Cl)cc1)c1csc(Nc2ccc(-c3ccccc3)nn2)n1 (configuration not stated),-2,.,.,.,9,.,.,.
CCOC(=O)c1cnc2ccc(C(=O)OC)cc2c1NCCN1CCOCC1,5,4,5,2,21,2,.,.
CCCCn1c(=NC(=O)c2ccc3c(c2)OCO3)c(C#N)cc2c(=O)n3cccc(C)c3nc21,77*,.,6,7,-2,0,+,+
COc1cccc(/C=C2\SC(=S)N(CCCC(=O)N3CCCCC3CCO)C2=O)c1 (configuration not stated),-1,0,2,-12,15,0,.,.
COC(=O)c1c(C(=O)OC)n(CCCN)c2ccc(C)cc12,98*,9,-1,-2,1,-1,100*,63*
COCc1cc(C)nc(NC2CC(C)(C)NC(C)(C)C2)c1C#N,62*,2,-2,-8,7,2,83*,78*
S=c1[nH]c(-c2ccccc2)cn1/N=C/c1ccccc1Br,18,2,-15,9,-1,-1,.,.
COc1cc(NC(=O)CSc2nc3cc(C)ccc3cc2C)c(C(=O)O)cc1OC,27*,-1,-3,7,7,0,45*,25*
CN(C(=O)COC(=O)c1ccc(Cl)cc1N)C1CCCCC1,39*,-2,-9,0,4,1,40*,32*
SMILES,Mtb FBA inh,RecA intein inh,Mtb betalactam,Rv3671c protease,GDH-TPI counter-1,Mtb UGM inh,Mtb FBA confirm,GDH-TPI counter-2
COc1ccc(-n2nc3ccc(N)cc3n2)cc1,56*,.,.,.,16,.,54*,41*
COC(=O)[C@]1(C)N[C@H](CN(C)S(=O)(=O)c2ccc(C(F)(F)F)cc2)[C@@H]2C(=O)N(C)C(=O)[C@@H]21,9,.,0,-4,3,.,.,.
O=C(/C=C/c1ccco1)N1CCN(c2ccc(F)cc2)CC1,-2,2,-2,5,4,-2,.,.
COC(=O)C1=CN(C2CC2)C=C(C(=O)OC)C1c1ccc(C(F)(F)F)cc1,25,-44,-4,4,-1,4,.,.
COc1ccc(-c2nc(CC(=O)O)cs2)cc1OC,.,2,26,-2,.,0,.,.
COc1ccc(CCN(C)C(=O)c2cc(=O)c3ccccc3o2)cc1OC,50*,-1,2,3,3,0,-22,-18
O=C(O)c1cccc(NC(=S)NC(NC(=O)c2cccc([N+](=O)[O-])c2)C(Cl)(Cl)Cl)c1 (configuration not stated),2,-5,-2,-8,1,-1,.,.
CN1CCc2c(sc3c2C(=O)NC(c2cccc(OC(=O)c4cccs4)c2)N3)C1 (configuration not stated),4,-13,42,-20,14,6,.,.
COCCn1c(=NC(=O)c2ccc3c(c2)OCO3)c(C#N)cc2c(=O)n3cccc(C)c3nc21,.,-2,.,.,.,.,.,.
CCOC(=O)c1c(C)nc2ncccn12,75*,-1,-1,1,17,1,37*,38*
Cc1cc(C)cc(Oc2coc3c(CN(C)C)c(O)ccc3c2=O)c1,92*,-4,-7,-3,22,0,77*,68*
Cc1ccc(NC(=O)Cn2c(=O)oc3cc(S(=O)(=O)N4CCC(C)CC4)ccc32)cc1C,4,0,0,-20,3,0,.,.
CC(=O)C(C)Oc1ccc2c3c(c(=O)oc2c1C)CCCC3 (configuration not stated),61*,1,99,-3,16,-1,88*,70*
O=C1Nc2ccccc2O/C1=C\c1ccccc1,30*,-3,5,5,16,-5,160*,102*
Cc1ccc(C(=O)N/C(=C/c2ccc(-c3cccc([N+](=O)[O-])c3)o2)C(=O)NC(C)(C)C)cc1,5,1,11,-8,22,3,.,.
Cc1ccc(C2C=C(c3ccccc3OC(F)F)Nc3ncnn32)cc1 (configuration not stated),32*,-115,-11,-9,13,0,70*,68*
Nc1ccccc1C(=O)NCCCN1CCOCC1,67*,-1,2,-5,9,2,76*,76*
CCOc1ccc2oc(-c3ccccc3)c(C(=O)N3CCN(C)CC3)c2c1,71*,-3,-11,1,21,0,92*,58*
COC(C(=O)N/N=C/c1ccc(OCC(=O)N2CCOCC2)cc1)c1ccccc1 (configuration not stated),-1,-1,-2,0,3,1,.,.
CC(OC(=O)c1ccccc1NCCO)C(=O)Nc1ccc(S(=O)(=O)N2CCOCC2)cc1 (configuration not stated),57*,-6,6,-1,1,1,58*,54*
CCCn1ncc(/C=N/O)c1C,0,-3,7,1,1,1,.,.
O=C(O)CN1C(=O)/C(=C/c2ccccc2Br)Oc2ccccc21,83*,-7,-1,3,8,0,-5,-5
